# Measurements published in PMC5540273 (PLoS ONE, 2017).
# Tests used:
# Conditions in all cases: concentration: 1 μM, replicates: in singlicate; n = 1
# IKK-alpha = test system: T1, IKK-alpha
# T1 construct: gene CHUK
# IKK-beta = test system: T2, IKK-beta
# T2 construct: gene IKBKB
# IKK-epsilon = test system: T3, IKK-epsilon
# T3 construct: gene IKBKE
# INSRR = test system: INSRR
# INSR = test system: INSR
# IRAK1 = test system: IRAK1
# IRAK3 = test system: IRAK3
# IRAK4 = test system: IRAK4
# ITK = test system: ITK
# [1] = test system: JAK1(JH1domain-catalytic)
# [2] = test system: JAK1(JH2domain-pseudokinase)
# [3] = test system: JAK2(JH1domain-catalytic)
# [4] = test system: JAK3(JH1domain-catalytic)
# JNK1 = test system: T4, JNK1
# T4 construct: gene MAPK8
# JNK2 = test system: T5, JNK2
# T5 construct: gene MAPK9
# JNK3 = test system: T6, JNK3
# T6 construct: gene MAPK10
# KIT-autoinhibited = test system: KIT-autoinhibited
# KIT = test system: KIT
# LATS1 = test system: LATS1
# LATS2 = test system: LATS2
# 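Also: KINOMEscan kinase panel screen.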
SMILES,%Inh (IKK-alpha) [%],%Inh (IKK-beta) [%],%Inh (IKK-epsilon) [%],%Inh (INSRR) [%],%Inh (INSR) [%],%Inh (IRAK1) [%],%Inh (IRAK3) [%],%Inh (IRAK4) [%],%Inh (ITK) [%],%Inh [1] [%],%Inh [2] [%],%Inh [3] [%],%Inh [4] [%],%Inh (JNK1) [%],%Inh (JNK2) [%],%Inh (JNK3) [%],%Inh (KIT-autoinhibited) [%],%Inh (KIT) [%],%Inh (LATS1) [%],%Inh (LATS2) [%]
COCCOCCOc1cc2ncc3c4ccc(C#N)cc4[nH]c3c2cc1OC,30,30,60,0,0,96,75,99.9,39,0,68,11,84,5,0,0,61,73,2,10
CNC(=O)c1ccccc1Nc1nc(Nc2ccc(N3CCOCC3)cc2)ncc1Cl.Cl [GSK1576028],85,78,74,98.6,95.5,100,99.7,99.6,99.9,97.6,99.9,99,100,100,100,100,10,92.4,32,92.1
O=C(Nc1cccc(-c2nn3ncccc3c2-c2ccnc(Nc3ccccc3)n2)c1)c1c(F)cccc1F [GSK198271],0,0,0,0,28,0,0,11,12,5,0,2,0,31,56,21,20,100,0,0
FC(F)(F)c1ccc(/C=C/c2cncnc2Nc2ccc3[nH]c(Cc4ccccc4)nc3c2)cc1 [GW709199],0,0,0,0,0,2,3,0,6,10,2,65,0,0,0,0,0,0,19,0
COc1cc2c(cc1OCCN1CCNCC1)ncc1c3ccc(C#N)cc3[nH]c21,46,32,61,3,0,95.7,88,99.7,23,0,45,64,85,13,0,0,55,70,0,42
